Pf growth 48h – inhibits P. falciparum growth in the first generation, 48 h; P. falciparum luciferase growth in erythrocytes, 48 h; Potency, µM (titrated, usually from 28.7 µM), most hits filed as inhibitors; 310,000 compounds, 5.9% hits
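Luminescence readout; reporter = integrated firefly luciferase in P. falciparum. RBC culture at 2% hematocrit, 0.1% parasitemia final, 37 C/5% CO2; decreased signal taken as growth inhibition.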
NS1 function inh – influenza NS1 inhibition. Potency, µM (series often up to 46.1 µM). 270,000 compounds, 0.4% hits. AID 2326; calls by dose curve; note: actives are rising curves; nearly all actives have a fitted effect of over 50% in size
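Compounds were scored for reversing the slow growth caused by influenza A NS1 in S. cerevisiae, measured by optical density at 600 nm. Assay medium contained 2% galactose at pH 6.0; NS1-free yeast of the same strain were the positive control.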
Shiga toxin inh – Shiga toxin inhibition. Vero cells, Shiga toxin protein synthesis inhibition reporter. inhibition, % at 38.7 µM. 290,000 compounds, 9.2% hits. AID 2315; in the data active = inhibition mostly above about 28%, no sharp cut-off; inactive = mostly below about 43%
Pf growth 96h – P. falciparum growth inhibition at 96 hour, primary screen for plastid delayed-death inhibitors. P. falciparum luciferase reporter growth, 96 h. Potency, µM (doses to about 28.7 µM), most hits filed as inhibitors. 320,000 compounds, 6.9% hits
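Two parasite generations (96 h, 37 C, 5% CO2) of compound exposure in infected erythrocytes (0.05% parasitemia, 2% hematocrit). Luciferase-reporter P. falciparum; decreased luminescence indicates inhibited growth, aimed at apicoplast-acting delayed death.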
Cycloheximide cs – affects cycloheximide protein synthesis inhibition readout, counter-screen. cell reporter, cycloheximide protein synthesis inhibition counterscreen. max response, %. 300,000 compounds, 12% hits. AID 2314; in the data active = max response mostly above about 13%, no sharp cut-off; inactive = mostly below about 14%; note: read at 38.3 µM for the half of the compounds with a filed dose
Large screens that a line does not name were inactive. Most compounds without a hit are left out; they make up all but 21% or so of the library. Unless noted, calls come from the whole dose curve; as a rule, active = well fitted inhibition curve with a large enough effect; inconclusive = small, poorly fitted or top-dose-only effect, or another doubt; inactive = no such curve, though single readings can be large or run the other way.

N#Cc1ccsc1NC(=O)CCN1CCN(C(c2ccccc2)c2ccccc2)CC1	Pf growth 48h inconclusive, Pf growth 96h inconclusive
O=C1CSC(c2cccc(O)c2)N1Cc1ccccc1 (configuration not stated)	none
Cc1ccc(-c2nc(N)sc2CC(=O)OCC(=O)NCC2CCCO2)cc1 (configuration not stated)	NS1 function inh inconclusive
NC(=O)c1ccc(NC(=O)C#Cc2ccccc2)cc1	Pf growth 48h inconclusive, Shiga toxin inh 56.1, Pf growth 96h inconclusive, Cycloheximide cs 34.8
COc1ccc(C(=O)CC(=O)C(=O)Nc2cccc([N+](=O)[O-])c2C)cc1	Pf growth 96h inconclusive (no result: Pf growth 48h)
CCC(Oc1ccccc1OC)C(=O)N1CC(=O)Nc2ccccc21 (configuration not stated)	none
Cc1ccc2cc(CCNC(=O)c3cc4ccccc4o3)c(=O)[nH]c2c1C	Pf growth 48h inconclusive, Pf growth 96h inconclusive (no result: NS1 function inh)
CCN1CCN(/C=N/c2nc3c(s2)CCCC3)CC1	Cycloheximide cs 18.6 (no result: Pf growth 48h)
N#Cc1c(N)oc(-c2cccs2)c1-c1cccs1	Pf growth 48h 9.3µM, Pf growth 96h 13µM
CC(C)(C)c1nnc(NC(=O)c2cccnc2)s1	Cycloheximide cs 21
CC(=O)Nc1cccc(NC(=O)C(=O)c2cn(CC(=O)N3CCCCC3)c3ccccc23)c1	Shiga toxin inh 85, Pf growth 96h inconclusive, Cycloheximide cs 45 (no result: NS1 function inh)
COc1cccc(CN2CCNC(=O)C2CC(=O)NCc2cn3cccc(C)c3n2)c1OC (configuration not stated)	none
COc1ccc(/C=N/Nc2cc(C)nc(NS(=O)(=O)c3ccc(C)cc3)n2)cc1	none
COc1cccc(/C=C/c2ccc3cccc(O)c3n2)c1OC	Shiga toxin inh 127.5, Pf growth 96h inconclusive, Cycloheximide cs 57.8 (no result: Pf growth 48h)
O=[N+]([O-])c1ccc(-n2cc(-c3ccccc3)nn2)cc1	Cycloheximide cs 14
COc1ccc(C2SCC(=O)N2Cc2ccccc2)cc1 (configuration not stated)	none
COc1ccc(/C(N)=N/OC(=O)c2ccc(Br)o2)cc1	Shiga toxin inh 84
Cc1ccccc1[C@@H]1C(C#N)=C(N)S[C@H]1C(=O)c1ccccc1	none (no result: Pf growth 48h)
C/C=C(\C)C(=O)N[C@@H](c1ccccc1)[C@@H](O)C(=O)O[C@H]1C[C@@]2(O)[C@@H](OC(=O)c3ccccc3)C3[C@](C)(C(=O)[C@H](O)C(=C1C)C2(C)C)[C@@H](O)C[C@H]1OC[C@@]31OC(C)=O (some centres not stated)	Pf growth 48h 0.0657µM, Pf growth 96h 0.0738µM
N#Cc1nc(-c2ccccc2Cl)oc1N1CCCCC1	Shiga toxin inh 129, Cycloheximide cs 24
COCC(C)NC(=O)CCc1nnc(C2(c3ccc(Cl)cc3)CCC2)o1 (configuration not stated)	Shiga toxin inh 41.2, Cycloheximide cs 30.3
Oc1csc(Cc2nc(-c3ccc(Br)cc3)cs2)n1	Shiga toxin inh 130, Cycloheximide cs 38 (no result: NS1 function inh)
O=C(NC1CC1)c1cc(Cl)ccc1[N+](=O)[O-]	none
O=C(N/N=C/c1cccc([N+](=O)[O-])c1)c1cccc2cc[nH]c12	Shiga toxin inh 58, Cycloheximide cs 29 (no result: NS1 function inh)
O=C(NCCc1ccc(Cl)cc1)C1CCN(S(=O)(=O)N2CCC3(CC2)OCCO3)CC1	Pf growth 96h inconclusive
Cc1sc2ncnc(Sc3ccccc3C(=O)Nc3ccccc3Cl)c2c1C	Pf growth 48h 12µM, Pf growth 96h inconclusive
CC(C)CCC1(CCNC(C)c2cccs2)CCOC(C)(C)C1 (configuration not stated)	Pf growth 48h inconclusive, Pf growth 96h 13µM
Cc1ccc(C)c(NC(=O)C(=O)NCCc2c[nH]c3ccccc23)c1	none (no result: NS1 function inh)
CCOc1ccc(Nc2nc(NCCN3CCOCC3)nc(OC)n2)cc1	Pf growth 96h inconclusive (no result: Pf growth 48h)
CCCN(c1ccc(OCC)cc1)S(=O)(=O)c1ccc2c(c1)NC(=O)CO2	none
COc1cc(C)ccc1S(=O)(=O)N1CCCCCC1	none
CCS(=O)(=O)Nc1cccc(C2=NN(S(=O)(=O)c3ccc(F)cc3)C(c3cccs3)C2)c1 (configuration not stated)	Pf growth 48h inconclusive, NS1 function inh inconclusive, Pf growth 96h 8.3µM
COc1ccc(/C=C/C(=O)O)cc1S(=O)(=O)N1CCCC1	Pf growth 96h 5.9µM
Cc1ccc2nc(-c3ccc(NC(=S)NC(=O)CC(C)C)cc3)sc2c1	Shiga toxin inh active, Cycloheximide cs 34 (no result: Pf growth 96h)
CCCC(=O)Nc1ccc(NC(=O)C2CC2)cn1	Cycloheximide cs 26 (no result: Pf growth 96h)
COCC(C)n1c(C)cc(C(=O)COC(=O)c2ccc3ncsc3c2)c1C (configuration not stated)	Shiga toxin inh 68, Cycloheximide cs 24
Cc1ccccc1Cn1nnc(-c2ccc(C(=O)O)cc2)n1	none (no result: NS1 function inh)
O=C(O)C(=O)/C(=C\c1ccc(Cl)cc1)c1ccc2ccccc2n1	Shiga toxin inh 166, Cycloheximide cs 30 (no result: NS1 function inh)
CCN(CC)S(=O)(=O)c1cccc(C(=O)NNC(=O)C2=NN(c3ccccc3)C(=O)CC2)c1	none
CC1(C)Cc2ccccc2C(/C(C#N)=N/O)=N1	Pf growth 96h inconclusive (no result: NS1 function inh)
CC(C)N(C(=O)CSc1nnc(NC(=O)c2cccs2)s1)C(C)C	Pf growth 48h inconclusive, Pf growth 96h 10µM
CS(=O)(=O)Cc1ccc(C(=O)NC2CCSc3ccccc32)cc1 (configuration not stated)	none
O=C(Nc1ccccc1F)C(=O)c1cn(CC(=O)N2CCCCC2)c2ccccc12	Shiga toxin inh 54, Cycloheximide cs 33 (no result: NS1 function inh)
CCOc1ccc(CNc2nnnn2C)cc1OC	Pf growth 48h inconclusive
CN(C)CCCNc1oc(-c2ccccc2Cl)nc1S(=O)(=O)c1ccccc1	Pf growth 96h inconclusive (no result: NS1 function inh, Shiga toxin inh, Cycloheximide cs)
COc1cccc(C2=CC(=O)C[C@H](c3ccc(F)cc3)C2)c1	Pf growth 48h 2.33µM, Pf growth 96h inconclusive (no result: NS1 function inh, Shiga toxin inh, Cycloheximide cs)
O=C(NC1CCCC1)c1cc(COc2ccc3ncccc3c2)on1	none
CCN1CCN(c2nc(-c3cccnc3)nc3ccccc23)CC1	Pf growth 48h inconclusive (no result: Pf growth 96h)
COc1ccc(S(=O)(=O)N2CCCCCC2)cc1N(C)S(=O)(=O)c1ccc(C)cc1	Pf growth 96h 10µM
O=C(COn1nnc2ccc(C(F)(F)F)cc21)Nc1c(Cl)cccc1Cl	none
CCCCCOC(=O)c1[nH]c2c(c1C)C(=O)C(C(=O)OC)C(C)C2 (configuration not stated)	Cycloheximide cs 26.0 (no result: Pf growth 48h, Pf growth 96h)
COc1ccc([C@H]2[C@H](C(=O)C(C)(C)C)N3N=Cc4ccccc4C3[C@]23N=C(c2ccccc2)OC3=O)cc1OC (some centres not stated)	Pf growth 48h inconclusive, Pf growth 96h inconclusive
O=C(N/N=C/c1ccco1)Nc1ccccc1	Shiga toxin inh 102, Cycloheximide cs 29
O=C(COC(=O)c1ccc(Cl)c(S(=O)(=O)N2CCOCC2)c1)NCc1ccco1	none (no result: NS1 function inh, Shiga toxin inh, Cycloheximide cs)
O=C(NCc1ccccc1)N(Cc1nc2ccccc2c(=O)[nH]1)C1CCCC1	none (no result: Pf growth 48h)
Cc1ccc(-n2nc3cc(C)c(N)cc3n2)cc1	Shiga toxin inh 96, Cycloheximide cs 53 (no result: Pf growth 96h)
Cc1cc(C)nc(N/N=C/c2ccccc2OCc2ccc([N+](=O)[O-])cc2)n1	Pf growth 48h inconclusive, Shiga toxin inh 59.3, Pf growth 96h inconclusive
Cc1cc(C(=O)NCCc2ccc(S(N)(=O)=O)cc2)c(C)o1	none
CCCCc1nc2cc(C(=O)NC(C)c3cnn(C)c3)ccc2o1 (configuration not stated)	Shiga toxin inh 66.4, Cycloheximide cs 34.5
NC(=O)c1nsc(C(=O)N(c2ccccc2)C(C(=O)NC2CCCCC2)c2ccc(O)cc2)c1N (configuration not stated)	Pf growth 48h inconclusive, Pf growth 96h 10µM
COCCOC(=O)c1[nH]c2c(c1C)C(=O)C(C(=O)OC)C(C)C2 (configuration not stated)	NS1 function inh inconclusive, Shiga toxin inh 74.0, Pf growth 96h inconclusive, Cycloheximide cs 33.7 (no result: Pf growth 48h)
O=C(Cn1cnc2ccccc2c1=O)NC1CCS(=O)(=O)C1 (configuration not stated)	Pf growth 96h inconclusive (no result: NS1 function inh, Shiga toxin inh, Cycloheximide cs)
COc1ccc(CNC[C@@H](CCCCN(C)Cc2ccc(OC)cc2)N2C[C@H](c3ccccc3)N(CCc3ccc(Cl)c(Cl)c3)C(=O)C2=O)cc1	Pf growth 48h 1.7µM, Pf growth 96h 2.3µM
COc1ccc(NC(=S)c2ccc3ccccc3n2)cc1	Shiga toxin inh 60, Cycloheximide cs 45

Screening results as filed in PubChem.
